# Experimental data taken from PubChem BioAssay (EPA / NIEHS).
# Values joined by “and” are separate entries in the source; they are usually repeats but may differ in a detail not shown here. Identical values can stand only once. Inconclusive results are not listed. Active and inactive are the calls of the source. How the source made its calls, unless noted: active means hit-call score of the fitted dose curve at least 0.9, where 1 is the maximum; inactive means score below 0.9.
# Assays:
# [1] = molecular target: Estrogen receptor (Homo sapiens) (UniProt P03372); test: CCTE_Deisenroth_AIME_384WELL_LUC_Active: CCTE's 384-well Estrogen Receptor Transactivation Assay with AIME metabolic competence (ERTA luciferase; metabolism positive), Deisenroth Lab (AID 2284030; active means hit-call score of the fitted dose curve at least 0.9, where 1 is the maximum)
# Method: CCTE_Deisenroth_AIME_384WELL (AIME metabolism assay) is a cell-based, single-readout assay that uses VM7Luc4E2, a human mammary gland/breast cell line, with measurements taken at 24 hour after chemical dosing in a 384-well plate.CCTE_Deisenroth_AIME_384WELL_LUC_Active is one of four assay components measured or calculated from the CCTE_Deisenroth_AIME_384WELL assay. It is designed to make measurements of luciferase induction, a form of inducible reporter, as detected with bioluminescence signals by luciferase-coupled ATP quantitation technology.CCTE_Deisenroth_AIME_384WELL_LUC_Active is a component of the CCTE_Deisenroth_AIME_384WELL assay that measures the effect of retroftting the VM7Luc ERTA assay with the Alginate Immobolization of Metabolic Enzymes (AIME) metabolism method. AIME is optimized to impart phase I hepatic metabolism using phenobarbital/beta-naphthoflavone induced hepatic S9 from male Sprague Dawley rats. Parent chemicals are incubated for 2 hours in the AIME assay prior to transfer to the VM7Luc ERTA assay plate. […] This endpoint evaluates reporter induction in metabolism positive mode. Using a type of inducible reporter in VM7Luc cells, gain-of-signal activity can be used to understand changes in the reporter gene as they relate to xenobiotic metabolism and the gene ESR1. This assay endpoint, CCTE_Deisenroth_AIME_384WELL_LUC_Active, was analyzed in the positive analysis fitting direction relative to 17beta-estradiol as the positive control in the ERTA assay. To generalize the intended target to other relatable targets, this assay endpoint is annotated to the nuclear receptor intended target family, where the subfamily is steroidal.
# The AIME procedure consists of a preparative "pre-stamping" step using a barium chloride/poly-L-lysine (PLL) solution followed by "stamping" the lid in alginate-hepatic S9 (metabolism positive) or alginate-water (metabolism negative) to form microspheres. […]
# [2] = CCTE_Shafer_MEA_acute_burst_percentage_mean: CCTE's Neural Acute Assay for Percentage of Spikes in a Burst, Shafer Lab (AID 2284017);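 on AC50: curve fitted for loss of signal so potency reflects decreased burst percentage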
# In short: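 Compounds were tested at 0.03-40 uM on primary rat cortical neuron networks grown over microelectrodes, with at least three wells per compound. Spontaneous firing was recorded for 40 min before and 40 min after dosing, and the change in burst percentage was computed per well.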
# [3] = CCTE_Shafer_MEA_acute_burst_percentage_std: CCTE's Neural Acute Assay for Standard Deviation of Burst Percentage, Shafer Lab (AID 2284018);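 further: fitted in the negative direction so actives lower burst percentage SD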
# In short: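 Rat primary cortical neurons on 48-well MEAs, DIV 13 or 15, 37 C. 40-min baseline then 40-min recording with compound (0.03-40 uM); well-level SD of per-electrode burst spike percentage, expressed as percent change from baseline.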
# [4] = CCTE_Shafer_MEA_acute_per_network_burst_spike_number_mean: CCTE's Neural Acute Assay for Average Number of Spikes in a Network Burst, Shafer Lab (AID 2284019);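 on AC50: curve fitted for loss of signal so actives reduce spikes per network burst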
# In short: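 Rat cortical cultures, DIV 13/15; spike threshold 8x rms noise, 300-5000 Hz band-pass, 12.5 kHz sampling; wells need >/= 10 active electrodes. Compound 0.03-40 uM, 40 min, 37 C; % change vs own baseline, DMSO negative control.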
# [5] = CCTE_Shafer_MEA_acute_per_network_burst_spike_number_std: CCTE's Neural Acute Assay for Standard Deviation of Number of Spikes in a Network Burst, Shafer Lab (AID 2284020);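 further: fitted for decrease in spike-number SD versus DMSO so actives lower it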
# In short: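 Rat cortical cultures, DIV 13/15, 37 C; 20-min stabilisation, 40-min baseline, compound 0.03-40 uM, 40-min re-record. Spikes detected at 8x rms noise (300-5000 Hz band-pass). Readout: % change from baseline in per-burst spike-number SD.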
# [6] = CCTE_Shafer_MEA_acute_per_network_burst_electrodes_number_mean: CCTE's Neural Acute Assay for Mean Number of Electrodes in a Network Burst, Shafer Lab (AID 2284021);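 further: curves fitted for decreases only so hits reduce electrodes per burst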
# In short: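 Rat primary cortical neurons on 16-electrode MEA wells were recorded 40 min at baseline on DIV 13 or 15, then 40 min after compound (0.03-40 uM), at 37 C. Value is percent change per well, fitted in loss direction versus DMSO.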
# [7] = CCTE_Shafer_MEA_acute_cross_correlation_HWHM: CCTE's Neural Acute Assay for Cross Correlation at Half Width at Half Maximum, Shafer Lab (AID 2284026);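 further: percent change per well from pre-dose baseline in spike cross-correlogram half width; hits are a decrease in cross-correlogram half width relative to DMSO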
# In short: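 Primary rat cortical neurons on 16-electrode MEA wells; 40-min baseline on DIV 13 or 15, then 40-min recording with compound (0.03-40 uM) at 37 C. HWHM of spike cross-correlogram expressed as percent change from baseline per well, DMSO reference.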
# [8] = CCTE_Shafer_MEA_acute_synchrony_index: CCTE's Neural Acute Assay for Synchrony, Shafer Lab (AID 2284027);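 further: network synchrony index of spontaneous spiking in primary rat cortical neurons on MEAs; fitted for loss of signal so actives lower synchrony relative to DMSO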
# In short: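 Acute exposure of rat primary cortical neurons (DIV 13 or 15) at 0.03-40 uM. Synchrony index, 40 min before vs after, as % change relative to DMSO control.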
# [9] = CCTE_Shafer_MEA_dev_firing_rate_mean: CCTE's Neural Network Formation Assay for Mean Firing Rate, Shafer Lab (AID 2284031);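 on AC50: curve fitted for loss of firing so AC50 reflects decreased mean firing rate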
# In short: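 Extracellular spike frequency, AUC over DIV 5–12 recordings, in rat cortical neuron MEA cultures dosed from plating; loss direction vs DMSO.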
# [10] = CCTE_Shafer_MEA_dev_per_burst_spike_percent: CCTE's Neural Network Formation Assay for Percent of Spikes in a Burst, Shafer Lab (AID 2284032);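 on AC50: fitted as a decrease in burst spike percentage below DMSO baseline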
# In short: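 Value is trapezoidal AUC over recordings on days 5, 7, 9 and 12 of the well-mean fraction of spikes falling in single-electrode bursts; rat cortical cultures exposed continuously from plating, treatment renewed DIV 5 and 9, fitted downward against DMSO.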
# Estrogen receptor (Homo sapiens), sequence (P03372 whole entry, looked up): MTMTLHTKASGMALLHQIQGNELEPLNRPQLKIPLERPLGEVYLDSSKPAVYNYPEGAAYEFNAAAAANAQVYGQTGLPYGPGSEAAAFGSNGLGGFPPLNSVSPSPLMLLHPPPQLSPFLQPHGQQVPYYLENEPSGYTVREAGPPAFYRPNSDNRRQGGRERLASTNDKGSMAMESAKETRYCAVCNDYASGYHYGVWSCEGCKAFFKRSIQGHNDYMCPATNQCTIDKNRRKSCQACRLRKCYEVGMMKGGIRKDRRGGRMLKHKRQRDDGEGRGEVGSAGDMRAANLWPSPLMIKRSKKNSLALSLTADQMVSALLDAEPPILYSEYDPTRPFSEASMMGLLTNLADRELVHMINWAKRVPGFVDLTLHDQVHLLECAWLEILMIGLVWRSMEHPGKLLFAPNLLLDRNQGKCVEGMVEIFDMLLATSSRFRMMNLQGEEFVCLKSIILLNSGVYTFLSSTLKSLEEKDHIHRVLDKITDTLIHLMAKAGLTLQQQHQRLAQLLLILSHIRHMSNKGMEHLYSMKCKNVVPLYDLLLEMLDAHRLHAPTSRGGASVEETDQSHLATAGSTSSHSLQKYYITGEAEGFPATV
compound,measurement,setting,value
CCCCCCCCCCCC(=O)OCC(O)CO (stereo not given),outcome,[1],inactive
O=C(Nc1ccc2c(O)c(N=Nc3ccc(N=Nc4ccc(S(=O)(=O)O)cc4)cc3)c(S(=O)(=O)O)cc2c1)c1ccccc1,AC50,[2],15 µM (active)
same,outcome,[3],inactive
same,outcome,[4],inactive
same,outcome,[5],inactive
same,outcome,[6],inactive
same,outcome,[7],inactive
same,AC50,[8],15 µM (active)
CCOC(=O)C(C#N)=C(c1ccccc1)c1ccccc1,outcome,[2],inactive
same,outcome,[3],inactive
same,outcome,[4],inactive
same,outcome,[5],inactive
same,outcome,[6],inactive
same,outcome,[7],inactive
same,outcome,[8],inactive
O=CN1CCOCC1,outcome,[2],inactive
same,outcome,[3],inactive
same,outcome,[4],inactive
same,outcome,[5],inactive
same,outcome,[6],inactive
same,outcome,[7],inactive
same,outcome,[8],inactive
CC1(C)CCC[C@]2(C)[C@H]3CCO[C@]3(C)CC[C@@H]12,outcome,[2],inactive
same,outcome,[3],inactive
same,outcome,[4],inactive
same,outcome,[5],inactive
same,outcome,[6],inactive
same,outcome,[7],inactive
same,outcome,[8],inactive
CCCCCCC(CO)CCCC (stereo not given),AC50,[2],4.14 µM (active)
same,outcome,[3],inactive
same,AC50,[4],0.0509 µM (active)
same,outcome,[5],inactive
same,AC50,[6],0.0774 µM (active)
same,AC50,[7],4.38 µM (active)
same,AC50,[8],4.68 µM (active)
COCCOCCOCCO,outcome,[9],inactive
same,outcome,[10],inactive
CN(C)CCOC(C)(c1ccccc1)c1ccccn1 (stereo not given),outcome,[9],inactive
same,outcome,[10],inactive
C=CC(C)(O)CCC=C(C)C (stereo not given),outcome,[2],inactive
same,outcome,[3],inactive
same,outcome,[4],inactive
same,outcome,[5],inactive
same,outcome,[6],inactive
same,outcome,[7],inactive
same,outcome,[8],inactive
CC(C)CCCCCCc1ccc(OCCOCCO)cc1,outcome,[1],inactive
CN(C)C(=S)SC(=S)N(C)C,outcome,[2],inactive
same,outcome,[3],inactive
same,outcome,[4],inactive
same,outcome,[5],inactive
same,outcome,[6],inactive
same,outcome,[7],inactive
same,outcome,[8],inactive
CS(=O)(=O)OCCCCOS(C)(=O)=O,outcome,[1],inactive
same,outcome,[9],inactive
same,outcome,[10],inactive
CC(CN=Cc1ccccc1O)N=Cc1ccccc1O (stereo not given),outcome,[2],inactive
same,outcome,[3],inactive
same,AC50,[4],15 µM (active)
same,outcome,[5],inactive
same,outcome,[6],inactive
same,AC50,[7],15 µM (active)
same,outcome,[8],inactive
Oc1c(Cl)cc(Cl)c(Cl)c1Cc1c(O)c(Cl)cc(Cl)c1Cl,AC50,[2],0.163 µM (active)
same,outcome,[3],inactive
same,outcome,[4],inactive
same,AC50,[5],0.153 µM (active)
same,AC50,[6],0.54 µM (active)
same,outcome,[7],inactive
same,AC50,[8],0.203 µM (active)
same,AC50,[9],894 nM (active) and 1.28 µM (active)
same,AC50,[10],1.16 µM (active) and 954 nM (active)
COCCc1ccc(OCC(O)CNC(C)C)cc1 (stereo not given),outcome,[2],inactive
same,outcome,[3],inactive
same,outcome,[4],inactive
same,outcome,[5],inactive
same,outcome,[6],inactive
same,outcome,[7],inactive
same,outcome,[8],inactive
same,outcome,[9],inactive
same,outcome,[10],inactive
FC(F)(F)COCC(F)(F)F,outcome,[9],inactive
same,outcome,[10],inactive
